Bioassay records (PubChem)
Hits are enriched below; roughly 6.2% of the tested compounds scored in any of these assays.
HT1080 IDH1KD tx: HT-1080 IDH1 knockdown cell toxicity (counter line). HT-1080 IDH1 knockdown viability, ATP luminescence, 48 h. Potency, µM (highest dose often 46.1 µM), for the others: top-dose activity, negative = toxicity, actives largely listed as cytotoxic. 360,000 tested, 2% active. AID 686971;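 also: 0% = DMSO wells and -100% = cell-free medium wells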
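Assay cells: HT-1080 with IDH1 knockdown, 750 per well, RPMI/5% FBS. Exposure: 48 h at 37 °C following 2 h pre-incubation. Read: CellTiter-Glo luminescence; fitted concentration-response, curve class assigned.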
S2 tox: cell viability loss in ATXN counter-screen; S2 cells (HEK-293 line with an ATXN2-luciferase reporter) viability, CellTiter-Fluor protease fluorescence, 24 h; Potency, µM (doses to about 56.7 µM), hits mostly cytotoxic; 400,000 tested, 0.49% active; also: nearly all actives have a fitted effect of over 40% in size
ATXN2 expr inh: ATXN2 expression inhibition; HEK-293 ATXN2-luciferase reporter, luminescence, 24 h; Potency, µM (series often up to 57 µM), for inactives: at the top dose activity change, negative = inhibition, actives largely listed as inhibitors; 360,000 tested, 0.72% active; also: % is scaled to controls: 0 for no effect and ±100 for the full control effect; nearly all actives have a fitted effect of over 55% in size
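ATXN2-luciferase reporter cells (luciferase flanked by upstream and downstream ATXN2 gene portions) were treated 24 h at 37 °C with compounds at up to 57 uM. SteadyGlo luminescence gave expression; GF-AFC fluorescence gave viability.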
KB-V1 cytotox: KB-V1 MDR subline cytotoxicity; KB-V1 MDR cells viability, CellTiter-Glo, 72 h; Potency, µM (top dose mostly 46.1 µM), hits mostly cytotoxic; 400,000 tested, 3.4% active; also: % is scaled to controls: 0 for no effect and ±100 for the full control effect; nearly all actives have a fitted effect of over 60% in size
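Potencies derive from concentration-effect curves fitted to normalized luminescence (CellTiter-Glo) of KB-V1 cells treated for 72 h at 37 degrees C in phenol-red-free DMEM containing 10% FBS.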
KB-3-1 cytotox: KB-3-1 parental cell cytotoxicity; AID 1347075; KB-3-1 viability, CellTiter-Glo ATP luminescence, 72 h; 400,000 tested, 1.4% active; Potency, µM (titrated, usually from 46.1 µM), most hits filed as cytotoxic; also: % is scaled to controls: 0 for no effect and ±100 for the full control effect; nearly all actives have a fitted effect of over 60% in size
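KB-3-1 cells, DMEM (no phenol red) + 10% FBS; compound by pin transfer, 72 h, 37 °C. Readout: CellTiter-Glo luminescence after 10 min. Data normalized, curve-fitted.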
HT1080-NT tox: kills 2HG-producing HT-1080-NT fibrosarcoma cells; AID 686970; 360,000 tested, 1.6% active; HT-1080-NT fibrosarcoma viability, CellTiter-Glo ATP luminescence, 48 h; Potency, µM (top dose mostly 46.1 µM), without a hit: at the highest dose activity, negative = less viability, hits mostly cytotoxic;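 also: NT is the 2HG producing partner of a matched IDH1 knockdown line; 0% = DMSO-treated cells and -100% = media-only wells without cells; nearly all actives have a fitted effect of over 55% in size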
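Viability by CellTiter-Glo luminescence after 48 h compound exposure at 37C of HT-1080-NT cells (750/well, RPMI, 5% FBS). % activity scaled between DMSO wells and medium-only wells, then curve-fitted and categorized by curve class.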
* = called active by the depositor; i = inactive; ? = inconclusive; · = not tested or not shown; [ ] = remark or other dose. Calls follow the shape of the dose curve; as a rule, active = well fitted curve in the direction sought with a large enough effect; inconclusive = small, poorly fitted or top-dose-only effect, or another doubt; inactive = no such curve, though single readings can be large; an effect the other way counts as inactive or inconclusive. Potency is read from the fitted curve at half-maximal effect.

SMILES	HT1080 IDH1KD tx	S2 tox	ATXN2 expr inh	KB-V1 cytotox	KB-3-1 cytotox	HT1080-NT tox
CCCn1cnnc1CNC(=O)[C@H]1O[C@@H](n2ccc(=O)[nH]c2=O)[C@H](O)[C@@H]1O	1%	i	-15%	18µM*	i	-3%
COc1cc(C2=NOC(C(=O)NC3CCCCC3)C2)cc(OC)c1OC (centres undefined)	-6%	i	0%	9.2µM*	i	-4%
O=C(NCCc1c[nH]c2ccccc12)C(=O)NCC1OCCCN1S(=O)(=O)c1ccc(F)cc1 (centres undefined)	-8%	i	-5%	?	i	-13%
C(=N\Nc1ncnc2sc3c(c12)CCC3)/c1ccncc1	?	i	-16%	18µM*	?	?
Cn1c2ccccc2c2n[nH]c(=S)nc21	14%	?	7%	6.5µM*	?	0%
COc1ccc(-c2cc(C(=O)Oc3ccc(C#N)cc3)no2)cc1	·	i	12%	?	i	·
O=C(Nc1ncc(Cc2ccc(SC(F)F)cc2)s1)c1ccc(OC(F)F)cc1	0.046µM*	?	?	0.33µM*	0.21µM*	0.073µM*
C[C@@H](NC(c1ccc(F)cc1)c1ccc2cccnc2c1O)c1ccccc1 (some centres undefined)	·	·	·	i	?	·
COc1ccc(-c2csc(Cc3nnc(N4CCOCC4)n3-c3ccccc3)n2)cc1	1%	i	0%	18µM*	i	12%
CCc1cccc(C)c1NC(=O)Cn1c(=O)n(-c2cccc(C)c2)c(=O)c2c1c1cc(C)ccc1n2C	·	i	13%	?	i	·
CC1CCN(S(=O)(=O)c2cc(C(=O)N3CCN(c4cccc(Cl)c4)CC3)n(C)c2)CC1	·	i	-4%	i	16µM*	·
CCOC(=O)c1c(C)[nH]c(C)c1C(=O)Cn1nnc(-c2ccccc2C)n1	-21%	i	-17%	16µM*	i	-5%
O=C(Nc1ccnn1C1CCN(Cc2ccc(Cl)cc2)CC1)C1CCCC1	1%	?	-7%	·	·	4%
O=C(c1ccccc1)c1nn(-c2cccc(Cl)c2)c2nc(-c3ccccc3)cc(=O)n12	1%	i	-14%	4.1µM*	?	0%
COCCc1nn2c(=O)cc(COC(=O)c3ccco3)nc2s1	·	i	1%	?	i	·
CC(=O)N(C(C)=O)c1ncnc2c1c(-c1ccc(Cl)cc1)nn2C(C)(C)C	15µM*	?	?	?	?	?
COc1ccc([N+](=O)[O-])cc1CN1CCN(c2ncc(Cc3ccccc3)cn2)CC1	?	·	·	7.3µM*	?	?
COc1cc(C(Nc2ccccn2)c2ccc3ccc(C)nc3c2O)cc(OC)c1O (centres undefined)	15µM*	·	?	16µM*	?	-29%
CC(OC(=O)c1ccccc1)C(=O)NCc1ccco1 (centres undefined)	15%	i	-14%	i	i	7%
CCN(CC)c1ccc(/C=N/NC(=O)c2ccco2)c(O)c1	?	i	?	i	?	?
CCOc1ccc(N2CC(C(=O)Nc3cc(S(=O)(=O)N4CCCCC4)ccc3C)CC2=O)cc1 (centres undefined)	-2%	i	-9%	18µM*	i	0%
O=C(CN1CCN(Cc2cccc(C(F)(F)F)c2)CC1)NCC(=O)Nc1ccc(F)c(F)c1F	-6%	i	-9%	23µM*	i	-1%
CNCC(=O)Nc1ccc(Cl)c(C(F)(F)F)c1	-5%	i	-30%	i	i	-13%
COc1ccc(N(C(C)C(=O)N2CCCC2)S(C)(=O)=O)cc1 (centres undefined)	8%	?	·	i	i	11%
Cn1c(C2CCC2)nc2cc(C(=O)N3CCOc4ccccc4C3)cc(NC(=O)C3CCCO3)c21 (centres undefined)	·	i	·	·	·	·
SMILES	HT1080 IDH1KD tx	S2 tox	ATXN2 expr inh	KB-V1 cytotox	KB-3-1 cytotox	HT1080-NT tox
COc1cccc(C(=O)N(Cc2cc3cc4c(cc3nc2N(C)C)OCO4)CC2CCCO2)c1 (centres undefined)	·	i	·	·	·	·
O=C(Nc1ncc(Cc2cccc([N+](=O)[O-])c2)s1)c1ccco1	4.6µM*	i	·	i	5.8µM*	?
COC(=O)[C@]12CCCCC=C1N(Cc1ccc3c(c1)OCO3)C(=O)[C@H](CC(=O)NCCCCc1ccccc1)C2	?	·	·	16µM*	i	?
Cc1ccc(S(=O)(=O)C(CNC(=O)COc2ccc(Cl)cc2)c2ccco2)cc1 (centres undefined)	·	·	·	i	i	·
Cc1ccc(S(=O)(=O)Nc2ccc(SC(F)F)cc2)c(C)c1	-11%	?	-37%	16µM*	i	-1%
Cc1cccn2c(=O)c(C(=O)NCc3ccc(F)cc3)c(O)nc12	·	i	7%	i	i	·
Cc1ccc(COc2ccccc2-c2cc(C(=O)N/N=C/c3cccnc3)[nH]n2)cc1	6.5µM*	?	?	?	?	?
CCn1c(C(=O)N2CCCC(C(=O)NCCCc3ccccc3)C2)cc2sccc21 (centres undefined)	-1%	i	-22%	23µM*	i	5%
O=C(Nc1ccc2c(c1)CCC2)c1cnn2c1NC(c1ccco1)CC2C(F)(F)F (centres undefined)	23µM*	i	-6%	i	i	?
Fc1cccc(/C=N/Nc2nccnc2Cl)c1	15µM*	i	44%	5.8µM*	?	12µM*
Cc1noc(C)c1COc1ccc(C(=O)N2CCN(c3cccc(Cl)c3)CC2)cc1	2%	i	-7%	i	i	15%
CC(=O)Nc1ccc(C(=O)N2CCCC(c3nc(SCc4ccccn4)ncc3C)C2)cc1 (centres undefined)	·	i	·	·	·	·
COC(=O)N/N=C/c1cn(Cc2ccccc2Cl)c2ccccc12	?	i	-17%	i	i	-19%
COc1ccc(NC(=O)COC(=O)c2ccc(C)c(S(=O)(=O)N3CCCCC3)c2)cc1	1%	i	-8%	i	?	-4%[9.24 µM]
COc1cc(Nc2ccn3nc(-c4ccccc4Cl)cc3n2)cc(OC)c1OC	-21%	?	-36%	i	?	23µM*
O=S1(=O)CCO[C@H]2CCCC[C@@H]2N1Cc1ccc(Cl)cc1	·	·	·	?	i	·
